Most compounds without a hit are left out; they make up all but 4.1% or so of the library.
FMDV antiviral: High Throughput Screening for Foot and Mouth Disease Virus Antivirals | FMDV antiviral cell-based qHTS | Potency, µM (series often up to 57.9 µM), actives largely listed as inhibitors | actives 1.2% (n = 410,000) | AID 1159524, 2015; calls by dose curve; tested in HEK293T cells; further: read-out not given here; nearly all actives have a fitted effect of over 45% in size
AmpC no deterg: qHTS Inhibitors of AmpC Beta-Lactamase (assay without detergent); AmpC nitrocefin hydrolysis, absorbance 480 nm, 0.0001% Triton; Potency, µM (doses to about 57.1 µM), usual class: inhibitors; actives 0.52% (n = 330,000); further: nearly all actives have a fitted effect of over 20% in size
Target sequence (P00811 whole entry, looked up): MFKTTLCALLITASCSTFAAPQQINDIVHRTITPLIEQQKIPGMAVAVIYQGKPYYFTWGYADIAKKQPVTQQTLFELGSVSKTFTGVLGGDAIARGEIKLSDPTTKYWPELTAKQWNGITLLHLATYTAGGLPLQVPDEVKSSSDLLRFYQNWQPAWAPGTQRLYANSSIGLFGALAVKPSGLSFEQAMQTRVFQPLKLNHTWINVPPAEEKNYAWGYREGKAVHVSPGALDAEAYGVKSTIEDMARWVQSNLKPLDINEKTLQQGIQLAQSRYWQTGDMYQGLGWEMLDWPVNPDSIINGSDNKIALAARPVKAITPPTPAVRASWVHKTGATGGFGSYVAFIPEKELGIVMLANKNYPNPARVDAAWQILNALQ
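20 mM phosphate pH 7.0 + 0.01% (detergent screen) or 0.0001% Triton X-100; 5.3 nM AmpC reagent; cpd preinc 15 min RT; nitrocefin (800 uM stock) to start; A480 q20 s × 4 min; Activity was normalised to no-enzyme and no-compound control wells.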
Sm TGR block: qHTS Assay for the Inhibitors of Schistosoma Mansoni Peroxiredoxins. Schistosoma mansoni thioredoxin glutathione reductase (TGR), Q962Y6. AID 485364, 2010. actives 3% (n = 360,000). purified TGR, DTNB reduction, TNB absorbance 405 nm. Potency, µM (highest dose often 114 µM), hits mostly inhibitors; further: nearly all actives have a fitted effect of over 60% in size
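Kinetic colorimetric format: TGR-catalysed, NADPH-driven DTNB reduction monitored via TNB absorbance. Enzyme dispensed at 20 nM; compound exposure 15 min at room temperature before reaction start.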
AMA1 RON2 block: qHTS for Inhibitors of AMA1-RON; Towards Development of Antimalarial Drug Lead: Primary Screen; Potency, µM (highest dose often 58.2 µM), hits mostly inhibitors; actives 0.2% (n = 360,000); AlphaScreen AMA1-biotinylated RON2 peptide binding; Plasmodium falciparum AMA1 (3D7) - RON2 peptide interaction; further: nearly all actives have a fitted effect of over 45% in size
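AMA1 (3D7) with his tag at 25 nM final met compounds first, then biotinylated RON2 peptide at 25 nM; detection used donor plus acceptor beads, 10 µg/mL apiece, read by AlphaScreen after 30 min at room temperature.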
AmpC inh detg: qHTS Inhibitors of AmpC Beta-Lactamase (assay with detergent). actives 0.041% (n = 370,000). Potency, µM (highest dose often 114 µM), usual class: inhibitors. P00811. AmpC hydrolysis of nitrocefin, absorbance 480 nm, 0.01% Triton; further: nearly all actives have a fitted effect of over 25% in size
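20 mM phosphate pH 7.0 + 0.01% (detergent screen) or 0.0001% Triton X-100; 5.3 nM AmpC reagent; cpd preinc 15 min RT; nitrocefin (800 uM stock) to start; A480 q20 s × 4 min; Activity was normalised to no-enzyme and no-compound control wells.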
Numbers stand for hits; – = inactive; ? = inconclusive; · = not tested or not shown; [ ] = dose if it differs, or a comment. Unless noted, the call rests on the fitted dose curve; in most records, active means well fitted curve in the direction sought with a large enough effect; inconclusive means small, poorly fitted or top-dose-only effect, or another doubt; inactive means no such curve, though single readings can be large; an effect the other way counts as inactive or inconclusive.

SMILES	FMDV antiviral	AmpC no deterg	Sm TGR block	AMA1 RON2 block	AmpC inh detg
O=C(NCCC1=CCCCC1)c1ccc2c(c1)N(Cc1ccc(Cl)cc1)C(=O)c1ccccc1S2(=O)=O	–	·	–	·	–
Cc1ccc(NNC(=O)c2ccno2)cc1C	–	–	50µM	–	–
O=C(O)c1ccc(/C=C2\SC(=S)N(Nc3ccccc3)C2=O)cc1	–	–	3.2µM	–	–
O=C(CCl)N(c1ccccc1)c1ccccc1	14µM	–	1.3µM	–	–
CC(=O)c1ccc(OCC(O)COc2ccc(C(C)=O)cc2)cc1	·	–	–	–	–
Cc1ccc(-c2nn(-c3ccccc3)cc2/C=C/C(=O)Nc2nccs2)cc1	–	–	–	–[11.6 µM]	–
O=[N+]([O-])c1cc(-c2nc(-c3ccccc3)no2)ccc1NCCc1ccccc1	–	·	–	·	–
C#Cc1cccc(C(=O)NCc2nc(-c3cccc(NC(=O)c4ccccn4)c3)oc2C)c1	–	·	·	·	·
COc1cccc(Cn2c(=O)n(-c3cc(C)cc(C)c3)c(=O)c3oc4ccccc4c32)c1	–	·	–	·	–
COc1ccc(-c2nnc3ccc(SCC(=O)NCc4ccco4)nn23)cc1	–	–	40µM	–	–
O=C(COc1ccccc1C(=O)N/N=C\c1ccc(O)c(O)c1)N/N=C/c1ccc(O)c(O)c1	–	40µM	?	?	?
CCOc1ccc(CNC(=O)CCS(=O)(=O)c2cc3c4c(c2)CCN4C(=O)CC3)cc1OC	–	·	–	·	–
O=C(c1ccc(F)cc1)N1c2nc(-c3ccco3)nn2C2(CCCCC2)[C@@H]2CCCC[C@@H]21	–	·	?	·	–
COc1cc2c(cc1OC)CN(Cc1cc(=O)oc3cc(C)c(Cl)cc13)CC2	–	10µM	–	–	–
O=C(NP(=O)(N1CCCC1)N1CCCC1)C1=C(N2CCOCC2)/C(=C/c2cccc([N+](=O)[O-])c2)CC1	–	–	17.8µM	–	–
Cc1cc(Nc2ccc(Cl)cc2)nc(NCc2ccccc2)n1	32µM	–[2.29 µM]	–	–	–
Cc1ccc(N2C(=O)CC(Sc3ccccc3C(=O)O)C2=O)cc1 (stereo not given)	–	–	12.6µM	–	–
COc1ccc(-c2cn3nc(N4CCCC(C(=O)Nc5cc(C)ccc5C)C4)sc3n2)cc1 (stereo not given)	–	·	–	·	–
Cc1cccc(Cn2cc(C(=O)Nc3ccc(F)c(C(F)(F)F)c3)ccc2=O)c1	?	·	–	·	–
COc1ccc(-c2cc(C)cc3c2OC(CNC(=O)c2cc(C(C)C)on2)C3)nn1 (stereo not given)	–	·	·	·	·
O=C(Cc1cccc2ccccc12)N/N=C/c1ccc(F)cc1	·	–	–	–	–
CN=c1scc(C)n1/N=C/c1ccc(O)cc1O	?	–	–	–	–
CC(C)C1Nc2ccc(C(=O)O)cc2C2C=CCC21 (stereo not given)	–	–	20µM	–	–
COc1cccc(C(Nc2ccccc2)c2ccc3ccc(C)nc3c2O)c1 (stereo not given)	–	·	·	–	·
CCOC(=O)/C=C/C(=O)OCC(=O)Nc1ccc([N+](=O)[O-])cc1	–	–	4µM	–	–
SMILES	FMDV antiviral	AmpC no deterg	Sm TGR block	AMA1 RON2 block	AmpC inh detg
CCC(=O)OCCNc1cc(Sc2nccn2C)c2nonc2c1[N+](=O)[O-]	?	–	0.71µM	–	?
COc1ccc(Nc2ncnc3nc[nH]c23)cc1OC	–	12.6µM	–	–	?
Cc1ccccc1C(=O)N1CCN(c2ccc(NC(=O)c3ccc4c(c3)OCCO4)cc2)CC1	7.08µM	–	–	–	–
Cc1cc(C)n2c(Nc3ccc4c(c3)OCCO4)c(-c3ccccn3)nc2n1	–	·	·	8.91µM	·
Cc1ccc(/C=C/C(=O)N2CCc3ccccc32)o1	–	–	44.7µM	–	–
COc1ccc(NC(=O)C2=C(C)Nc3ncnn3C2c2sccc2C)cc1 (stereo not given)	–	·	–	·	–
Cc1cc(C(=O)NCc2ccc(C(=O)O)o2)c(C)o1	–	–	–	–	–
Cc1cccc2cc(CN(Cc3ccco3)C(=O)c3ccncc3)c(=O)[nH]c12	–	–	32µM	–	–
N#Cc1cc2c(nc1SCC(=O)Nc1ccc(OC(F)(F)F)cc1)C1CCN2CC1	–	·	–	·	–
O=C1CC(c2ccccc2)Cc2[nH]c(=O)c(C(=O)Nc3ccc(OC(F)(F)F)cc3)cc21 (stereo not given)	–	·	–	·	–
CCN(CC)CCN(Cc1cc2cc3c(cc2[nH]c1=O)OCCO3)C(=S)NCCCN(C)C	–	–	?	–	–
O=C(Oc1ccccc1)N1CCC2(CC1)CN(c1ccccn1)C2	–	·	·	·	·
COCc1c(C(=O)N2CCN(C)CC2)cnn1-c1ncc2c(n1)-c1ccccc1CCC2	–	·	·	·	·
COc1cc(=O)n2c(c1C(=O)N(C)Cc1cscn1)CCN(C(=O)c1ccc(C)c(C)c1)CC2	–	·	·	·	·
COc1ccc(Cc2nnc(SCC(=O)NCc3ccco3)o2)cc1	–	–	50µM	–	–
CCCCCCn1c(=O)n2n(c1=O)[C@@H]1CN(S(=O)(=O)c3ccc(C)cc3)C[C@]1(O)[C@@H](OC(=O)NCc1ccccc1F)C2	–	·	·	–	·
CCC1(C)Cc2nc3[nH]c(=S)n(-c4ccc(C)cc4)c(=O)c3cc2CO1 (stereo not given)	–	–	6.3µM	–	–
COc1cccc(OCc2cc(/C=N/Nc3ccc(C(=O)O)cc3)ccc2OC)c1	0.891µM	17.8µM	–	–	–
COc1ccc(N2C(=O)CC(Sc3nnc(-c4ccccc4)o3)C2=O)cc1 (stereo not given)	?	–	3.55µM	–	–
CN(C(=O)c1cnc(N2CCN(c3ncccn3)CC2)c2ccccc12)c1ccc(Cl)cc1	20µM	–	–	–	–
CCOC(=O)C1=CC(=C2C(=O)N(CC)C(=S)N(CC)C2=O)c2ccccc2O1	–	–	25.1µM	–	–
COc1ccc(C(=O)N2CCC(c3c[nH]c4ccccc34)(c3c[nH]c4ccccc34)CC2)cc1	–	·	–	·	–
CCCCn1c(=O)nc2n(-c3ccc(F)cc3)c3ccccc3cc-2c1=O	–	·	–	·	–
CCc1ccc(-n2c(=O)c3cccnc3n2CC(=O)N(CC)c2cccc(C)c2)cc1	–	·	–	·	–
COc1ccc(N(CC(=O)NCc2ccccc2)S(=O)(=O)c2c(C)nn(C)c2C)cc1	–	8.91µM	–	–	?
Cc1ccc2oc(=O)c3cc(C(=O)NCCCN4CCN(C)CC4)sc3c2c1	–	–	–	–	–
Cc1cc(C)n2nc(S(=O)(=O)NC3CCCCC3)nc2n1	–	2.5µM	–	–	–

Compound activity from PubChem BioAssay.
